Target: GPR35
Assay: pooled miR-30 sensor sort-seq; sequence = guide strand
Settings: shRNA
Further: reference of the scale not given here.

Row | Sequence | sensor-assay potency score (higher = more potent)
1 | TAGAAGCCCAGCTTGATCGCTG | 0.371
2 | TTGCTGGTTATGTACAGGGCGC | -1.43
3 | TTGGCATCTGAGAGCTTGCTGG | -1.04
4 | ATGGAGTTGAAATTGTGCCGGG | -0.394
5 | TGGAGTTGAAATTGTGCCGGGT | 0.0323
6 | TTTGTGGGCCTTAGCACTGGGA | -1.13
7 | TTGGCCATGTAGTAGTAGCAGA | -0.948
8 | TTTTGTGGGCCTTAGCACTGGG | -0.0303
9 | ATGTAGTAGTAGCAGATGGCGT | -1.53
10 | TAGCAGATGGCGTCCAGGCAGC | -1.38
11 | TGTAGTAGTAGCAGATGGCGTC | 0.146
12 | TAGGCGTAGAAGCCCAGCTTGA | -1.67

Target: GPR3
Assay: as above
Settings: shRNA

Row | Sequence | sensor-assay potency score (higher = more potent)
13 | TAAATAGACACTGTCTTTGTAT | 0.00652
14 | TAGGGATCTGAACAGAACCTTG | -1.54
15 | TAGAGCTGCAGCATGATGCCAA | -0.00504
16 | TAGCTCAGAAATTCAAACGTAA | 0.128
17 | TCTGAGTAGAACACTGACCACC | -0.825
18 | TTGGAAGAGGAACAGCAGCAGC | -1.16
19 | TTGTACAGAGAAAGGTAGCGGT | 0.0257
20 | TGACTAATCTCTCTGACTCTTT | -0.512
21 | TAGAACTCCAGAACCAGCTGGG | 0.254
22 | TATATGTGCATATATAATCTTT | -0.621
23 | TTGTCTCTGAATAGTAGGTGAG | -1.17
